# In the library only some 2.8% were active in any assay of this set; here they are far more common.
# IP6K1 inh: Primary qHTS assay for small molecule inhibitors of Inositol hexaphosphate kinase 1 (IP6K1); Inositol hexakisphosphate kinase 1 (Homo sapiens), Q92551; IP6K1 kinase, ADP-Glo luminescence, 2 h; stronger effect = lower value; activity change, % (series mostly up to about 58 µM); 140,000 compounds, 0.81% hits; AID 1645851, 2021; in the data active means activity change below about -25%
# Target sequence (Q92551 whole entry, looked up): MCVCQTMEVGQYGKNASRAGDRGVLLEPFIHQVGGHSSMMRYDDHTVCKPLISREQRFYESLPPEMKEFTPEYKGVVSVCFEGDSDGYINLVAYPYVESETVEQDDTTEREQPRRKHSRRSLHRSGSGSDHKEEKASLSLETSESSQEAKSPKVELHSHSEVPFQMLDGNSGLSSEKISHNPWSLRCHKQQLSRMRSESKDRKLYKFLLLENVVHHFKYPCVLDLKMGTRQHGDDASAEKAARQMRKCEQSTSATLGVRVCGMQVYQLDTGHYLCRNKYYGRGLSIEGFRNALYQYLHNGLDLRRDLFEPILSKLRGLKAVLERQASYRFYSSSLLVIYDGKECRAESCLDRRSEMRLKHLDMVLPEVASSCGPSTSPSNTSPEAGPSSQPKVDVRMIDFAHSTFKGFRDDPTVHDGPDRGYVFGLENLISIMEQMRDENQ
#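 ADP-Glo luminescence measures ADP made by human IP6K1 during a 2 h RT reaction with ATP/IP6 (mix at 1.3 mM/130 uM); top library doses 57.5 and 19.1 uM final.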
# SNCA expr inhib: Primary qHTS assay for inhibitors of alpha-synuclein gene (SNCA) expression. HEK-293 SNCA-luciferase knock-in, luminescence, 24 h. Potency, µM (top dose mostly 57.2 µM), actives largely listed as inhibitors. 140,000 compounds, 0.17% hits; further: nearly all actives have a fitted effect of over 45% in size
# SNCA viab count: GF-AFC viability counterscreen for inhibitors of alpha-synuclein gene (SNCA) expression; 150,000 compounds, 0.12% hits; Potency, µM (series often up to 57.1 µM), hits mostly cytotoxic; AID 1671193, 2021; HEK-293-SNCA-luc viability, GF-AFC fluorescence, 24 h; further: nearly all actives have a fitted effect of over 30% in size
#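 HEK-293-SNCA-luc cells (1500/well) plated 24 h, then exposed 24 h to a dilution series; GF-AFC added 30 min at 37C, fluorescence 405/540 nm; normalised to medium-only and DMSO wells, Hill fit.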
# KDM5B inhibitor: Primary screen for KDM5B Histone Demethylases FDH-coupled qHTS. Lysine-specific demethylase 5B (Homo sapiens), Q9UGL1. KDM5B demethylase, FDH-coupled NADH fluorescence (FDH is formaldehyde dehydrogenase). Potency, µM (series often up to 57.7 µM), actives largely listed as inhibitors. 220,000 compounds, 2.6% hits; further: nearly all actives have a fitted effect of over 70% in size
#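 Inhibition is measured as reduced NADH fluorescence generation from FDH coupling to formaldehyde release. Truncated KDM5BΔAP at 200 nM final acts on H3K4me3 peptide (12.5 µM in substrate mix) in pH 7.5 HEPES buffer with Tween-20, 30 min, room temperature.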
# A number is an active result; 0 = inactive; ? = inconclusive; - = not tested or not shown; [ ] = remark or other dose. Unless noted, the call rests on the fitted dose curve; in most records, active means well fitted curve in the direction sought with a large enough effect; inconclusive means small, poorly fitted or top-dose-only effect, or another doubt; inactive means no such curve, though single readings can be large; an effect the other way counts as inactive or inconclusive.
SMILES,IP6K1 inh,SNCA expr inhib,SNCA viab count,KDM5B inhibitor
Cc1nc2scc(CC(=O)N3CCOCC3)n2c(=O)c1-c1cc(C)n(-c2ccc(F)cc2)n1,0,0,0,?
CN1CCN(c2cc(=O)c3ccnc(-c4ccccc4Oc4ccccc4)c3o2)CC1,0,0,0,?
CN(Cc1ccccc1)C(=O)c1ccnc(-c2nnc3ccc(N(C)c4ccccc4)nn23)c1,0,0,0,0
CN(Cc1nc2ccccc2[nH]1)S(=O)(=O)c1ccc(F)cc1,-,-,-,0
Cc1nc(N2CCN(C(=O)c3cccc(F)c3)CC2)cc(C(F)(F)F)n1,0,?,0,0
CCN(C)C(=O)C(C)N1CCc2onc(-c3ccc(-c4ccccc4)cc3)c2C1 (stereo unspecified),0,0,0,25µM
CSc1ncccc1C(=O)NC1CC(c2cc(=O)[nH]c(N)n2)C1 (stereo unspecified),0,0,0,0
COc1cc(F)ccc1-c1nccc2c(=O)cc(N(C)C3CCOCC3)oc12,0,?,0,39.8µM
O=C(c1n[nH]c2c1CCCC2)N1CCc2c(nc3cc(-c4ccccc4)[nH]n3c2=O)C1,0,0,0,16µM
Cc1ccc(CS(=O)Cc2cccc(F)c2)cc1 (stereo unspecified),-,-,-,0
CC1(COc2ccccc2)COc2ccc(C(=O)Nc3ccc4[nH]ccc4c3)cc2N1 (stereo unspecified),0,0,0,?
CSCC(=O)Nc1ccc2n(c1=O)C[C@H]1C[C@@H]2CN(C(=O)c2ccc(-c3ccccc3)cc2)C1,0,0,0,0
CCC[C@@H](C=O)NC(=O)[C@H](CC(C)C)NC(=O)[C@H](CC(C)C)NC(=O)OCc1ccccc1,-,1.92µM,?,-
CN1CCC2(C1)CN(CC1CC1)c1ccc(C(=O)Nc3ccccc3)cc12 (stereo unspecified),0,0,0,?
CCCc1nnc([C@H]2CCN(Cc3ncc[nH]3)C2)o1,0,0,0,?
Cc1cccc(Nc2ncncc2-c2nc(-c3ccccc3)no2)c1C,0,0,0,28µM
CN1CCC([C@@H]2CN(C(=O)c3ccc4cc[nH]c4c3)C[C@H]2C(N)=O)CC1,0,0,0[12.5 µM],20µM
ClC(=C\c1ccccc1)/C=N/N1CCN(Cc2cccc3ccccc23)CC1,-,-,-,0
OC[C@@H]1O[C@H](CNC2CCOCC2)[C@H](N2CCN(c3ccccn3)CC2)[C@@H]1O,0,0,0,?
N[C@@H](Cc1cc(I)c(Oc2ccc(O)c(I)c2)c(I)c1)C(=O)O,-34,-,0,-
COc1ccc(NC(=O)CSc2c3c(nc4ccccc24)CCC3)c(OC)c1,0,0,0,0
Cc1nn2c(c1-c1ccnn1C(C)C)N(Cc1ccc(C(=O)O)s1)CCC2,0,?,?,25µM
CCN(CC)C(=O)[C@@H](C)C1CC[C@@]2(C)Cc3sc(Nc4c(Cl)cccc4Cl)nc3[C@@H](C)[C@@H]2[C@H]1O (stereo partly specified),0,?,0,0
COc1cc(C=O)ccc1OCCCCOc1c(C)cc(C)cc1Cl,-,-,-,0
COCC(=O)Nc1ccc(-c2noc([C@@H]3CCCN3Cc3ccc(F)cc3)n2)cn1,0,0,0,0
SMILES,IP6K1 inh,SNCA expr inhib,SNCA viab count,KDM5B inhibitor
Cc1cn2nc(C(=O)NCc3ccc(F)cc3F)cc2c(N2CCCC2)n1,0,?,0,0
Cc1cccc(OCC(=O)N[C@@H]2CN(c3ncccn3)C[C@H]2CN(C)C)c1,0,0,0,22µM
CN(C)Cc1cn(C[C@H]2C[C@@H](NC(=O)COc3ccccc3)[C@H](O)[C@@H]2O)nn1,0,0,0,0
COC(=O)CNC(=O)C1CCCN1c1nc2ncccc2o1 (stereo unspecified),0,0,0,?
c1coc(-c2ccnc3nc(-c4cccs4)nn23)c1,0,0,0,28µM
O=C(Nc1ccc(O)c(-c2nc3ccccc3o2)c1)c1ccc([N+](=O)[O-])o1,-,-,-,0
Cc1cc(NC(=O)c2ccc(-c3ccc(F)cc3)o2)no1,-,-,-,0
CCCCN(C)C(=O)Cn1nc(C)c2sc(-c3ccccc3)nc2c1=O,0,0,0,28.2µM
CN(C)c1cccc(C(=O)N2CCC3(CCCN(CC4CC4)C3)C2)c1 (stereo unspecified),0,0,0,0
O=c1c2nc(N3CCC(c4ccccc4)CC3)ccc2ncn1-c1cccnc1,0,0,0,35µM
CCCc1noc(-c2ccn3c(CNC(=O)c4ccc(C)c(C)c4)nnc3c2)n1,0,0,0,4.5µM
O=c1c2nc(N3CCC(c4ccccc4)CC3)ccc2ncn1Cc1ccccn1,0,0,0,?
CC(C)NC(=O)c1cc(Br)cn2ccnc12,0,0,0,40µM
COc1ccc(-c2nc(C3CC3)nc3c2CCN(Cc2cccn2C)CC3)cc1,0,?,?,50µM
N#Cc1ccc(C(=O)N[C@@H]2CN(Cc3ccccc3)C[C@H]2CO)cc1,0,?,0,0
CC(=O)N1C[C@@H]2CCCN3CCC[C@@H]([C@H]23)[C@H]1CCCC(=O)NCCN1CCCCC1,0,0,0,22µM
COc1ccccc1CN1CCNc2cnc(OCc3cccnc3)cc2C1,0,0,0,?
CCC(=O)Nc1cc(C(=O)NCc2ccc(N3CCN(C)CC3)cc2)c2ccc(C)nc2c1,0,0,0,?
N#Cc1ccc(CN2CCC3(COc4ccccc4C(=O)N3)C2)cc1 (stereo unspecified),0,0,0,40µM
COc1ccc(-c2nnc3ccc(NC4CCCCC4)nn23)nc1,0,0,0,31.6µM
O=C(O)[C@@H]1CN(Cc2ccccc2)C[C@@H]1C(=O)N1CCN(c2ccccn2)CC1,0,0,0,22.4µM
CC(=O)c1ccc(NC(=O)Cn2c(=O)n(-c3ccc(F)cc3)c(=O)c3c2cc(C)n3C)cc1,0,0,?,0
O=C(CN1Cc2nc(OCC3CC3)ccc2OCC1=O)N1CCCC1,0,0,0,0
O=C(NC1CCN(c2cc(-c3cccs3)[nH]n2)C1)c1ccccc1Br (stereo unspecified),0,0,0,25µM
O=C(C[C@@H]1O[C@H](CNCc2cccc(Cl)c2)[C@@H](O)[C@H]1O)N1CCN(c2ccc(F)cc2)CC1,0,0,0,0
CC(=O)N1CCC(Cc2ccc(CN(C(=O)CCc3ccccc3)C3CC3)cc2)CC1,0,0,0,-
CCN(CC)CC(=O)N1CCC(C(=O)Nc2ccc(-c3nc4ccccc4o3)cc2)CC1,0,0,0,28.2µM
O=C(c1cc(-c2ccc(F)cc2)nc2ccccc12)N1CCC(Cc2nncn2CC2CC2)CC1,0,0,0,28µM
COc1ccc(-c2nc(-c3c(C)noc3C)cc3c2cc(-c2ccccc2)n3C)cn1,0,?,?,28µM

# Source: PubChem
